# Results: PubChem BioAssay (Tox21)
# Records with an inconclusive call do not appear. Entries that show only a call come without a potency. A number with no mark means an inactive call. The source made the active and inactive calls. Unless noted, the call rests on the fitted dose curve; in most records, active means well fitted curve in the direction sought with a large enough effect in the repeat runs; inconclusive means weak or mixed curves; inactive means no such curve, though single readings can be large; an effect the other way counts as inactive or inconclusive.
# Target: Estrogen receptor beta (Homo sapiens) (UniProt Q92731)
# Test: qHTS assay to identify small molecule antagonists of the estrogen receptor beta (ER-beta) signaling pathway (AID 1259378; active means well fitted inhibition curve with a large enough effect in the signal ratio in the repeat runs, not every such curve was filed as active; the % refers to the signal ratio)
# Details: ER-beta-UAS-bla HEK293T, beta-lactamase FRET ratio, 16 h; series mostly up to 92.4 µM
# Outline: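 Antagonist mode: compounds added to beta-lactamase reporter HEK293T ER-beta-UAS cells stimulated with E2 (1nM final), 16 hr at 37C. LiveBLAzer B/G FRET substrate, 2 hours room temperature, fluorescence read-out.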
# Estrogen receptor beta (Homo sapiens), sequence (Q92731 whole entry, looked up): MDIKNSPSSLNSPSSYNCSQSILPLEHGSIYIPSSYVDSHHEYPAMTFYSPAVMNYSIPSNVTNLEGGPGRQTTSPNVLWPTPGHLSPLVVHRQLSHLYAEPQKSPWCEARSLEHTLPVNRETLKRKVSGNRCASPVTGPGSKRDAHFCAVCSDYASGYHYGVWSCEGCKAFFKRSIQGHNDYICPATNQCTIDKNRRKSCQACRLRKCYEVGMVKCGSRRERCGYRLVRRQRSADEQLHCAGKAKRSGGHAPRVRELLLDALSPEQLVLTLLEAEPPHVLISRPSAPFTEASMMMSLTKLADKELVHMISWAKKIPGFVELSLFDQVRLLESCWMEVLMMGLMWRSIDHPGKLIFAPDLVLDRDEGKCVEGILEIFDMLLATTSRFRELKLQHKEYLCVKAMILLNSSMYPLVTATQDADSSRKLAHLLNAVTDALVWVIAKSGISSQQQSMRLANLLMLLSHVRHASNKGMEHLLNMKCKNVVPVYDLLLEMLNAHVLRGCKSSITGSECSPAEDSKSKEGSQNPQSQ
SMILES,Potency,"activity, negative = inhibition"
C=CC(=O)OC,inactive,–
Clc1cccc(SC2CCNCC2)n1,inactive,–
O=[N+]([O-])C(Br)(CO)CO,inactive,–
O=C(O)C(F)(F)C(F)(F)C(F)(F)C(F)(F)C(F)(F)C(F)(F)C(F)(F)C(F)(F)C(F)(F)C(F)(F)F,inactive,–
O=C(O)COc1ccc(Cl)cc1,inactive,–
CO[C@@H]1[C@H](OC(=O)NC(=O)CCl)CC[C@]2(CO2)[C@H]1[C@@]1(C)O[C@@H]1CC=C(C)C,–,-21.4% [at 19 µM]

# Test system: not listed separately
# Test: qHTS assay to identify small molecule agonists of the androgen receptor (AR) signaling pathway in the presence of an antagonist - cell viability counter screen (AID 1259379); further: nearly all actives have a fitted effect of over 25% in size; further: potency means the concentration at half of the fitted maximal effect;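 on activity change, negative = cytotoxicity: MDA-kb2 human breast cancer cells carrying an MMTV luciferase reporter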
# Details: MDA-kb2 viability, CellTiter-Fluor, 16 h; series mostly up to 92.4 µM
# Outline: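 MDA-kb2 human breast carcinoma cells (stable MMTV-luciferase, AR/GR responsive) were seeded 3,000 cells/well, pre-incubated 5 hr at 37C without CO2, then given 3.0uM nilutamide and compounds at 15 concentrations for 16 hr. Viability was read by CellTiter-Fluor fluorescence.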
SMILES,Potency,"activity change, negative = cytotoxicity"
CCCCN=C=O,inactive,–
C=C(C#N)CCC#N,inactive,–
CC(C)N(CCC(C(N)=O)(c1ccccc1)c1ccccn1)C(C)C (configuration not stated),inactive,–
CC(=O)C(C)(C)C,inactive,–
O=Cc1ccc2c(c1)OCO2,inactive,–
CC(=O)CCC(C)=O,inactive,–
O=C1c2ccccc2C(=O)C1C(=O)C(c1ccccc1)c1ccccc1,inactive,–
ClCC(Br)CBr (configuration not stated),inactive,–
CCC(Br)(CC)C(=O)NC(N)=O,inactive,–
C=CC(=O)OC(C)(C)C,inactive,–
Nc1nc(N)nc(N)n1,inactive,–
CCOP(=O)(OCC)Oc1ccc([N+](=O)[O-])cc1,inactive,–
CCCCCCC#N,inactive,–
C=CCC1([C@H](C)CCC)C(=O)NC(=O)NC1=O,inactive,–
CC1(C)[C@H](C=C(Cl)Cl)[C@@H]1C(=O)O[C@@H](C#N)c1cccc(Oc2ccccc2)c1,inactive,–
CCBr,inactive,–
Cc1ccc(N)cc1C,inactive,–
N#C/C(N)=C(/N)C#N,inactive,–

SMILES,Potency,"activity change, negative = cytotoxicity"
CCOP(O)OCC,inactive,–
CCOC(=O)CBr,inactive,–
CCCN(CC1CC1)c1c([N+](=O)[O-])cc(C(F)(F)F)cc1[N+](=O)[O-],inactive,–
CC(C)(CCl)C(=O)Cl,inactive,–
CN1C(=O)NC(=O)C(C)(C2=CCCCC2)C1=O (configuration not stated),inactive,–
CCC(Cl)CCl (configuration not stated),inactive,–
CO/C=C(/C(=O)OC)c1ccccc1COc1cccc(C(F)(F)F)n1,5.44 µM (active),–
COC(N)=O,inactive,–
CC/C(=N\OC/C=C/Cl)C1=C(O)CC(C2CCOCC2)CC1=O (configuration not stated),inactive,–
c1ccoc1,inactive,–
O=C(O)CC(Cl)C(=O)O (configuration not stated),inactive,–
C=CC(=O)OC,inactive,–
Clc1cccc(SC2CCNCC2)n1,inactive,–
O=[N+]([O-])C(Br)(CO)CO,inactive,–
O=C(O)C(F)(F)C(F)(F)C(F)(F)C(F)(F)C(F)(F)C(F)(F)C(F)(F)C(F)(F)C(F)(F)C(F)(F)F,inactive,–
O=C(O)COc1ccc(Cl)cc1,inactive,–
CO[C@@H]1[C@H](OC(=O)NC(=O)CCl)CC[C@]2(CO2)[C@H]1[C@@]1(C)O[C@@H]1CC=C(C)C,–,-2.66% [at 19 µM]

# Test system: not listed separately
# Test: qHTS assay to identify small molecule agonists of the estrogen receptor beta (ER-beta) signaling pathway - cell viability counter screen (AID 1259380); further: nearly all actives have a fitted effect of over 30% in size; further: potency means the concentration at half of the fitted maximal effect
# Details: ER-beta-bla HEK293T viability, CellTiter-Glo luminescence, 16 h; series mostly up to 92.4 µM
# Outline: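 ER-beta-UAS-bla HEK293T cells in medium with 2% charcoal-stripped FBS were preincubated 6 hr at 37C, dosed with compound in DMSO for 16 hr, then after the bla read, CellTiter-Glo was added for 30 min at room temperature; luminescence recorded.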
row,SMILES,Potency
1,CCCCN=C=O,inactive
2,C=C(C#N)CCC#N,inactive
3,CC(C)N(CCC(C(N)=O)(c1ccccc1)c1ccccn1)C(C)C (configuration not stated),inactive
4,CC(=O)C(C)(C)C,inactive
5,O=Cc1ccc2c(c1)OCO2,inactive
6,CC(=O)CCC(C)=O,inactive
7,O=C1c2ccccc2C(=O)C1C(=O)C(c1ccccc1)c1ccccc1,inactive
8,ClCC(Br)CBr (configuration not stated),inactive
9,CCC(Br)(CC)C(=O)NC(N)=O,inactive
10,C=CC(=O)OC(C)(C)C,inactive
11,Nc1nc(N)nc(N)n1,inactive
12,CCOP(=O)(OCC)Oc1ccc([N+](=O)[O-])cc1,inactive
13,CCCCCCC#N,inactive
14,C=CCC1([C@H](C)CCC)C(=O)NC(=O)NC1=O,inactive
15,CC1(C)[C@H](C=C(Cl)Cl)[C@@H]1C(=O)O[C@@H](C#N)c1cccc(Oc2ccccc2)c1,inactive
16,CCBr,inactive

row,SMILES,Potency
1,Cc1ccc(N)cc1C,inactive
2,N#C/C(N)=C(/N)C#N,inactive
3,CCOP(O)OCC,inactive
4,CCOC(=O)CBr,inactive
5,CCCN(CC1CC1)c1c([N+](=O)[O-])cc(C(F)(F)F)cc1[N+](=O)[O-],inactive
6,CC(C)(CCl)C(=O)Cl,inactive
7,CN1C(=O)NC(=O)C(C)(C2=CCCCC2)C1=O (configuration not stated),inactive
8,CCC(Cl)CCl (configuration not stated),inactive
9,CO/C=C(/C(=O)OC)c1ccccc1COc1cccc(C(F)(F)F)n1,4.85 µM (active)
10,CC/C(=N\OC/C=C/Cl)C1=C(O)CC(C2CCOCC2)CC1=O (configuration not stated),inactive
11,c1ccoc1,inactive
12,O=C(O)CC(Cl)C(=O)O (configuration not stated),inactive
13,C=CC(=O)OC,inactive
14,Clc1cccc(SC2CCNCC2)n1,inactive
15,O=C(O)COc1ccc(Cl)cc1,inactive

# Test system: not listed separately
# Test: qHTS assay to identify small molecule antagonists of the estrogen receptor beta (ER-beta) signaling pathway - cell viability counter screen (AID 1259382);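 further: HEK293T cells carrying ER-beta-UAS-bla reporter stimulated with estradiol; nearly all actives have a fitted effect of over 55% in size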
# Details: ER-beta-UAS-bla HEK293T viability, CellTiter-Glo luminescence, 16 h; series mostly up to 92.4 µM
# Outline: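 ER-beta-UAS-bla HEK293T cells (2,000/well, 2% charcoal-stripped FBS) were pre-incubated 6 hr at 37C, then given compound plus 1nM final 17-beta-estradiol for 16 hr. Viability was read in the same wells by CellTiter-Glo luminescence after 30 min at room temperature.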
SMILES,Potency,"activity change, negative = cytotoxicity"
CCCCN=C=O,inactive,–
C=C(C#N)CCC#N,inactive,–
CC(C)N(CCC(C(N)=O)(c1ccccc1)c1ccccn1)C(C)C (configuration not stated),inactive,–
CC(=O)C(C)(C)C,inactive,–
O=Cc1ccc2c(c1)OCO2,inactive,–
CC(=O)CCC(C)=O,inactive,–
O=C1c2ccccc2C(=O)C1C(=O)C(c1ccccc1)c1ccccc1,inactive,–
ClCC(Br)CBr (configuration not stated),inactive,–
CCC(Br)(CC)C(=O)NC(N)=O,inactive,–
C=CC(=O)OC(C)(C)C,inactive,–
Nc1nc(N)nc(N)n1,inactive,–
CCOP(=O)(OCC)Oc1ccc([N+](=O)[O-])cc1,inactive,–
CCCCCCC#N,inactive,–
C=CCC1([C@H](C)CCC)C(=O)NC(=O)NC1=O,inactive,–
CC1(C)[C@H](C=C(Cl)Cl)[C@@H]1C(=O)O[C@@H](C#N)c1cccc(Oc2ccccc2)c1,inactive,–
CCBr,inactive,–
Cc1ccc(N)cc1C,inactive,–
N#C/C(N)=C(/N)C#N,inactive,–

SMILES,Potency,"activity change, negative = cytotoxicity"
CCOP(O)OCC,inactive,–
CCOC(=O)CBr,inactive,–
CCCN(CC1CC1)c1c([N+](=O)[O-])cc(C(F)(F)F)cc1[N+](=O)[O-],inactive,–
CC(C)(CCl)C(=O)Cl,inactive,–
CN1C(=O)NC(=O)C(C)(C2=CCCCC2)C1=O (configuration not stated),inactive,–
CCC(Cl)CCl (configuration not stated),inactive,–
CO/C=C(/C(=O)OC)c1ccccc1COc1cccc(C(F)(F)F)n1,inactive,–
COC(N)=O,inactive,–
CC/C(=N\OC/C=C/Cl)C1=C(O)CC(C2CCOCC2)CC1=O (configuration not stated),inactive,–
c1ccoc1,inactive,–
O=C(O)CC(Cl)C(=O)O (configuration not stated),inactive,–
C=CC(=O)OC,inactive,–
Clc1cccc(SC2CCNCC2)n1,inactive,–
O=[N+]([O-])C(Br)(CO)CO,inactive,–
O=C(O)C(F)(F)C(F)(F)C(F)(F)C(F)(F)C(F)(F)C(F)(F)C(F)(F)C(F)(F)C(F)(F)C(F)(F)F,inactive,–
O=C(O)COc1ccc(Cl)cc1,inactive,–
CO[C@@H]1[C@H](OC(=O)NC(=O)CCl)CC[C@]2(CO2)[C@H]1[C@@]1(C)O[C@@H]1CC=C(C)C,–,-10.8% [at 19 µM]
